Bioassay records from PubChem BioAssay.
TDP1 block = qHTS Assay for Inhibitors of Tyrosyl-DNA Phosphodiesterase (TDP1); recombinant TDP1, AlphaScreen DNA substrate cleavage; AID 485290, 2010; Tyrosyl-DNA phosphodiesterase 1 (Homo sapiens), Q9NUW8; actives 0.28% (n = 350,000); Potency, µM (highest dose often 130 µM), usual class: inhibitors; note: nearly all actives have a fitted effect of over 40% in size
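Signal: AlphaScreen proximity between streptavidin donor and anti-FITC acceptor beads on intact substrate. Reaction: Tdp1 1 nM, substrate 15 nM final, 5 min RT after 15 min compound preincubation.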
RORg inh = qHTS for inhibitors of ROR gamma transcriptional activity | Nuclear receptor ROR-gamma (Mus musculus), P51450 | Drosophila S2 Gal4-RORgamma UAS-luciferase reporter, 20 h | Potency, µM (highest dose often 53.6 µM), actives largely listed as inhibitors | actives 5.4% (n = 310,000); note: nearly all actives have a fitted effect of over 60% in size
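Read-out: Photinus luciferase luminescence; inhibitors lower reporter signal. Insect Schneider cells with Gal4-ROR gamma fusion under metallothionein promoter, UAS reporter; 700 uM final copper sulfate induction, 20 hr, ambient temperature.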
DT40 TDP1 CPT = qHTS for Inhibitors of human tyrosyl-DNA phosphodiesterase 1 (TDP1): qHTS in cells in presence of CPT; chicken DT40 Tdp1-/-;hTDP1 cells + 20 nM CPT, ATP luminescence, 48 h; Potency, µM (top dose mostly 46.2 µM), actives largely listed as inhibitors; actives 12% (n = 420,000); AID 686979, 2013; note: nearly all actives have a fitted effect of over 55% in size
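Chicken DT40 Tdp1-/- cells stably complemented with human TDP1 were seeded at 400 cells/well in medium containing 20 nM camptothecin, exposed to pin-transferred compounds, and grown at 37 °C for at least 48 hr. Viability was read as ATP luminescence.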
TDP1 cell noCPT = qHTS for Inhibitors of human tyrosyl-DNA phosphodiesterase 1 (TDP1): qHTS in cells in absence of CPT; DT40 Tdp1-/- hTDP1 cells, no CPT, ATP luminescence, 48 h; Potency, µM (series often up to 46.2 µM), actives largely listed as inhibitors; actives 15% (n = 420,000); AID 686978, 2013; note: nearly all actives have a fitted effect of over 55% in size
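Readout: luminescence from CellTiter-Glo after 30 min in the dark at RT. Cells: DT40 Tdp1-/- with stable hTDP1, 400/well. Exposure: compounds alone, ≥48 hr, 37 °C.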
Gal4-VP16 FLuc = VP16 counterscreen qHTS for inhibitors of ROR gamma transcriptional activity; Potency, µM (top dose mostly 53.6 µM), most hits filed as inhibitors; actives 3.5% (n = 310,000); Drosophila S2 Gal4-VP16 UAS-luciferase, luminescence, 20 h;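 note: Gal4-VP16 expression switched on by copper sulfate through the metallothionein promoter; nearly all actives have a fitted effect of over 50% in size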
Numbers stand for hits; i = inactive; ? = inconclusive; nt = no result shown; [ ] = another dose, or the depositor's remark. Shown are actives, neighbours in structure and some others; about 19% of the full set was active somewhere. Calls come from the whole dose curve; as a rule, active = well fitted curve in the direction sought with a large enough effect; inconclusive = small, poorly fitted or top-dose-only effect, or another doubt; inactive = no such curve, though single readings can be large; an effect the other way counts as inactive or inconclusive.

SMILES	TDP1 block	RORg inh	DT40 TDP1 CPT	TDP1 cell noCPT	Gal4-VP16 FLuc
O=c1c2ccccc2nc(/C=C/c2ccccc2)n1-c1ccc(O)cc1	nt	i	?	23µM	i
Brc1ccccc1	i	i	i	i	i
Cc1ccc(C(C)(C)C)c(OCC(=O)Nc2ccc(Cl)cc2C(=O)c2ccccc2)c1	i[12.3 µM]	nt	i	?	nt
CSCCC(c1nnnn1-c1ccc2c(c1)OCCO2)N1CCC(n2c(=O)[nH]c3ccccc32)CC1 (centres undefined)	nt	nt	7.3µM	7.3µM	nt
CCOC(=O)[C@]12Cc3cc(OC)ccc3[C@H]1N(C)C(=O)c1ccccc12	nt	nt	i	?	nt
CCOC(=O)C1=C(C)c2ccccc2OC1(C(=O)OCC)c1ccccc1 (centres undefined)	i	i	?	?	i
COc1cccc(/C=C2\N=C(c3cncc(Br)c3)OC2=O)c1	i	i	?	23µM	i
CCCCOc1ccc(CN2C(=O)C(=O)c3cc(C)ccc32)cc1OC	i	nt	1µM	0.73µM	nt
COc1ccc(OC)c(N2C(=O)NC(=O)/C(=C\c3ccc([N+](=O)[O-])s3)C2=O)c1	i	6.3µM	16µM	?	?
COC(=O)C1=C(C(=O)OC)C2OC1c1cc3ccccc3cc12	nt	nt	0.461µM	0.731µM	nt
CN1CCN(Cc2nc3ccccc3n2C)CC1	i	i	i	i	i
CN1CCN(C(=O)COc2ccc3ccccc3c2)CC1	nt	i	i	i	i
Cc1cc(NC(=O)COC(=O)c2c(C)nn(Cc3ccccc3)c2Cl)no1	i	?	i	i	i
Cc1ccc(-c2cc(-c3ccccc3)cc(-c3ccccc3)[n+]2-c2ccccc2)cc1	i	nt	1.64µM	0.92µM	nt
CCOc1ccc(C(=O)OC2CC3CCC(C2)N3C)cc1 (centres undefined)	i	i	i	?	i
O=C(O)c1ccc(/C=C/c2nc3ccccc3c(=O)n2-c2ccc(Br)cc2)cc1	i	?	i	?	i
CN1CCN(c2nc3ccccc3c(=O)n2-c2ccccc2)CC1	i	i	i	i	i
O=C(C[C@@H]1CC[C@@H]2[C@H](COC[C@H](O)CN2Cc2cccc(C(F)(F)F)c2)O1)NCc1ccc(Cl)cc1	nt	nt	11.6µM	8.2µM	nt
Cn1cc2c([N+](=O)[O-])cc([N+](=O)[O-])cc2n1	i	?	nt	nt	i
OC(CNCCc1c[nH]c2ccccc12)C(F)(F)F (centres undefined)	i	i	i	i	i
CCCCc1nn2c(=O)cc(COC(=O)Cc3ccccc3)nc2s1	i	nt	i	i	nt
O=C1c2ccccc2C(=O)N1Cc1nc2ccccc2c(=O)n1-c1ccccn1	i	i	i	i	i
CN1[C@@H]2CC[C@H]1CC(O[C@@H](c1ccccc1)c1ccc(Cl)cc1)C2 (some centres undefined)	i	13µM	2.7µM	4.2µM	14µM
Cn1c(O)c(C=Nc2ccccc2Sc2ccccc2)c(=O)n(C)c1=O	i	i	i	?	i
O=C(N/N=C/c1c(O)n(Cc2ccco2)c(=O)[nH]c1=O)c1ccccc1O	i	13µM	i	i	i
SMILES	TDP1 block	RORg inh	DT40 TDP1 CPT	TDP1 cell noCPT	Gal4-VP16 FLuc
COC(=O)c1ccccc1N	i	i	nt	nt	i
COc1ccc2[nH]c3c(c2c1)CCNC3C (centres undefined)	i	i	i	i	i
CCOC(=O)C1(c2ccccc2)CCN(CCC(=O)Nc2ccccc2OC)CC1	nt	i	21µM	12µM	i
O=C1c2ccccc2-c2c1nc1c([n+]2[O-])CCCC1	i	i	11.6µM	?	i
Cc1c(Cl)ccc2sc(N3CCN(C(=O)CCS(=O)(=O)c4ccc(F)cc4)CC3)nc12	i	nt	0.58µM	0.46µM	nt
O=C1NC(=O)C(CCc2ccncc2)(Cc2ccc3c(c2)OCO3)C(=O)N1CCc1ccccc1 (centres undefined)	i	?	?	21µM	i
O=[N+]([O-])c1ccc(N2CCOCC2)c2c1no[n+]2[O-]	nt	nt	0.184µM	0.164µM	nt
CN1CCC(O)(c2ccc(Cl)cc2)C(C(=O)c2ccc(Cl)cc2)C1 (centres undefined)	i	i	2.6µM	2.9µM	i[10 µM]
O=C1NC2C(=CC(O)C(O)C2O)c2cc3c(c(O)c21)OCO3 (centres undefined)	nt	nt	0.058µM	0.092µM	nt
Cc1cc(/C=C2/C(=O)NC(=O)N(Cc3ccco3)C2=O)c(C)n1-c1ccccc1O	i	i	i	i	i
CC(=O)c1ccc2c(c1)OCO2	i	i	i	i	i
